Sampled rows, rich in hits. Any-hit rate of the full collection: about 21%.
Gal4-VP16 FLuc: VP16 counterscreen qHTS for inhibitors of ROR gamma transcriptional activity. actives 3.5% (n = 310,000). Potency, µM (highest dose often 53.6 µM), for the others: top-dose activity, negative = inhibition, hits mostly inhibitors. Drosophila S2 Gal4-VP16 UAS-luciferase, luminescence, 20 h. AID 2546, 2010;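 also: Gal4-VP16 expression switched on by copper sulfate through the metallothionein promoter; potency is read from the fitted curve at half-maximal effect; nearly all actives have a fitted effect of over 50% in size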
TDP1 cell CPT: qHTS for Inhibitors of human tyrosyl-DNA phosphodiesterase 1 (TDP1): qHTS in cells in presence of CPT; chicken DT40 Tdp1-/-;hTDP1 cells + 20 nM CPT, ATP luminescence, 48 h; Potency, µM (series often up to 46.2 µM), for the others: at the top dose activity change, negative = growth inhibition, usual class: inhibitors; actives 12% (n = 420,000); AID 686979, 2013; also: potency is read from the fitted curve at half-maximal effect; nearly all actives have a fitted effect of over 55% in size
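Chicken DT40 Tdp1-/- cells stably complemented with human TDP1 were seeded at 400 cells/well in medium containing 20 nM camptothecin, exposed to pin-transferred compounds, and grown at 37 °C for at least 48 hr. Viability was read as ATP luminescence.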
ELG1 repair inh: qHTS screen for small molecules that inhibit ELG1-dependent DNA repair in human embryonic kidney (HEK293T) cells expressing luciferase-tagged ELG1; HEK293T ELG1-luciferase reporter, luminescence, 16 h; DNA damage induced by 5-fluorouridine; Potency, µM (series often up to 46.1 µM), for inactives: at the highest dose activity change, negative = inhibition, most hits filed as inhibitors; actives 2.3% (n = 330,000); also: potency is read from the fitted curve at half-maximal effect; nearly all actives have a fitted effect of over 55% in size
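In this reporter screen, reduction of luminescence relative to DMSO vehicle indicated activity. Compounds and 5-fluorouridine were added together to 2,000 cells per well, incubated for 16 hr at 37 °C, then developed with ONE-Glo.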
IL1B secr inh: qHTS for Inhibitors of Inflammasome Signaling: IL-1-beta AlphaLISA Primary Screen. actives 4.7% (n = 360,000). activity change, % at 57.5 µM. AID 743279, 2014. THP-1 LPS/ATP IL-1B secretion, AlphaLISA, 16 h; stronger effect = lower value; in the data active = activity change below about -50%; inconclusive = mostly about -30% to -49%
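Secreted IL-1B measured by AlphaLISA bead assay after 16 h compound exposure of THP-1 cells; compounds (final up to 57.5 uM) added 1 h before LPS (250 ng/mL) and ATP (1.25 mM) stimulation; lower signal means less secretion.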
TDP1 cell noCPT: qHTS for Inhibitors of human tyrosyl-DNA phosphodiesterase 1 (TDP1): qHTS in cells in absence of CPT | DT40 Tdp1-/- hTDP1 cells, no CPT, ATP luminescence, 48 h | actives 15% (n = 420,000) | Potency, µM (doses to about 46.2 µM), for the others: at the top dose activity change, negative = growth inhibition, hits mostly inhibitors | AID 686978, 2013; also: potency is read from the fitted curve at half-maximal effect; nearly all actives have a fitted effect of over 55% in size
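Camptothecin absent (DMSO only). Human TDP1-complemented DT40 knockout cells, 400 cells/well, 37 °C for minimum 48 hr; ATP measured via CellTiter-Glo, 30 min dark incubation, luminescence.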
RORg inh: qHTS for inhibitors of ROR gamma transcriptional activity | Nuclear receptor ROR-gamma (Mus musculus), P51450 | Drosophila S2 Gal4-RORgamma UAS-luciferase reporter, 20 h | actives 5.4% (n = 310,000) | Potency, µM (titrated, usually from 53.6 µM), for inactives: top-dose activity change, negative = inhibition, actives largely listed as inhibitors | AID 2551, 2010; also: potency is read from the fitted curve at half-maximal effect; nearly all actives have a fitted effect of over 60% in size
Target sequence (P51450 whole entry, looked up, the tested form may be a part): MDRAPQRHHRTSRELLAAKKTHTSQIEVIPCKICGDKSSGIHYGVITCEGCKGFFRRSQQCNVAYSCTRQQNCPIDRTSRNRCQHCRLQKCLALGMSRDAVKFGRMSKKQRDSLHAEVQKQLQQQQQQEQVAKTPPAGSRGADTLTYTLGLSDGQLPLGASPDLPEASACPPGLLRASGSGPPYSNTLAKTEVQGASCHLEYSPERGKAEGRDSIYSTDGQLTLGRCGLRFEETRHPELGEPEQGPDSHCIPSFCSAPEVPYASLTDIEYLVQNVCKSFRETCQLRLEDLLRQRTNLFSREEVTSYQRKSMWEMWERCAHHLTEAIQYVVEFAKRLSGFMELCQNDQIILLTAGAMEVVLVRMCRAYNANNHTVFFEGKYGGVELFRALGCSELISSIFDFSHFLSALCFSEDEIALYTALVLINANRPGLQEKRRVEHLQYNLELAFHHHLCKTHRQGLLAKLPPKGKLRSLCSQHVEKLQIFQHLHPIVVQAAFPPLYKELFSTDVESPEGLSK
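ROR gamma transcriptional activity was tracked as Gal4-UAS luciferase output in stably transfected Drosophila Schneider cells, with compound added 1 hr before 700 uM copper sulfate induction and a 20 hr ambient-temperature incubation.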
The depositor's hits bear a star. Unless noted, calls follow the shape of the dose curve; as a rule, active = well fitted curve in the direction sought with a large enough effect; inconclusive = small, poorly fitted or top-dose-only effect, or another doubt; inactive = no such curve, though single readings can be large; an effect the other way counts as inactive or inconclusive. % is scaled to controls: 0 for no effect and ±100 for the full control effect.

Results for COc1cc(OC)c(C2Nc3cccc4cccc(c34)N2)c(OC)c1 ?
Gal4-VP16 FLuc: -5%; TDP1 cell CPT: 21µM*; ELG1 repair inh: inconclusive; IL1B secr inh: -16; TDP1 cell noCPT: 15µM*; RORg inh: -18%

How did Cc1ccc(S(=O)(=O)N2CCN(c3nc(-c4ccc(C)s4)nc4ccccc34)CC2)cc1 do in these assays?
TDP1 cell CPT: -30%; TDP1 cell noCPT: inconclusive

How did COc1ccc2nc(SCC(=O)Nc3ccccc3)[nH]c2c1 do in these assays?
Gal4-VP16 FLuc: -9%; TDP1 cell CPT: inconclusive; ELG1 repair inh: 10%; IL1B secr inh: -21; TDP1 cell noCPT: -13%; RORg inh: 22%

How did CCNc1nc(C#N)nc2c1ncn2-c1cc(F)cc(F)c1 do in these assays?
ELG1 repair inh: 7%

How did Clc1ccc2nc(-c3ccccc3)c(Cc3ccccc3)n2c1 do in these assays?
TDP1 cell CPT: inconclusive; IL1B secr inh: 61; TDP1 cell noCPT: 18µM*

How did COc1cc(/C=N/NC(=O)c2cccc3ccccc23)ccc1OCC(N)=O do in these assays?
TDP1 cell CPT: inconclusive; IL1B secr inh: 65; TDP1 cell noCPT: 5.8µM*

What do the screens show for `COc1cccc(CNC(=O)c2cc(S(=O)(=O)N3CCOCC3)ccc2N2CCCC2)c1`?
TDP1 cell CPT: -20%; ELG1 repair inh: -2%; IL1B secr inh: -15; TDP1 cell noCPT: inconclusive

Results for COc1ccc(-n2cnnc2SCC(=O)c2ccc(S(=O)(=O)N3CCOCC3)cc2)cc1 ?
Gal4-VP16 FLuc: 20µM*; TDP1 cell CPT: -9%; ELG1 repair inh: -2%; IL1B secr inh: -15; TDP1 cell noCPT: -2%; RORg inh: inconclusive

What do the screens show for `S=c1[nH]nc(-c2ccc(Cl)cc2)n1/N=C/C=C/c1ccco1`?
Gal4-VP16 FLuc: -8%; TDP1 cell CPT: inconclusive; ELG1 repair inh: -3%; IL1B secr inh: 12; TDP1 cell noCPT: 21µM*; RORg inh: inconclusive

What do the screens show for `Cn1c(-c2ncc(F)cc2F)cc2onc(-c3c(F)cccc3Cl)c2c1=O`?
TDP1 cell CPT: inconclusive; ELG1 repair inh: inconclusive; IL1B secr inh: -6; TDP1 cell noCPT: inconclusive

Results for CCC(CC)NC(=O)c1cccc(NC(=O)C(C)C)c1 ?
Gal4-VP16 FLuc: -9%; TDP1 cell CPT: 0%; ELG1 repair inh: 6%; IL1B secr inh: 34; TDP1 cell noCPT: -16%; RORg inh: -15%

Results for O=C(NCCS(=O)(=O)NCc1ccccc1Cl)c1ccccc1 ?
TDP1 cell CPT: -2%; ELG1 repair inh: -9%; IL1B secr inh: 12; TDP1 cell noCPT: 9%

Results for CCOC(=O)C1=NOC2(C1)C(=O)Nc1ccc(OC(F)(F)F)cc12 (stereo not given) ?
TDP1 cell CPT: inconclusive; IL1B secr inh: -11; TDP1 cell noCPT: 16µM*

How did C[C@H](CO)N1C[C@H](C)[C@H](CN(C)C(=O)c2ccccn2)Oc2cc(C#Cc3ccc(F)cc3)ccc2S1(=O)=O do in these assays?
TDP1 cell CPT: 21µM*; IL1B secr inh: 0; TDP1 cell noCPT: 18µM*

How did C/C(=C/C=N/Nc1nc(N2CCCCC2)nc(N2CCCCC2)n1)c1ccccc1 do in these assays?
Gal4-VP16 FLuc: 4%; TDP1 cell CPT: -27%; ELG1 repair inh: -2%; IL1B secr inh: -12; TDP1 cell noCPT: inconclusive; RORg inh: -29%

How did CCCN1C2CCCC1CC(NC(=O)Nc1ccc(C(C)C)cc1)C2 (stereo not given) do in these assays?
Gal4-VP16 FLuc: 12%; TDP1 cell CPT: 23µM*; ELG1 repair inh: -6%; IL1B secr inh: 11; TDP1 cell noCPT: inconclusive; RORg inh: -37%

How did O=C(Nc1sc2c(c1C(=O)O)CCCCC2)c1ccco1 do in these assays?
Gal4-VP16 FLuc: inconclusive; TDP1 cell CPT: inconclusive; ELG1 repair inh: inconclusive; IL1B secr inh: 23; TDP1 cell noCPT: inconclusive; RORg inh: -41%

Results for CC[C@]12c3[nH]c4ccccc4c3CCN1C(=O)C(CC(=O)NCc1ccco1)C[C@@H]2C(=O)N1CCN(C(=O)C2CC2)CC1 (stereo not given in full) ?
TDP1 cell CPT: -4%; ELG1 repair inh: 1%; IL1B secr inh: 1; TDP1 cell noCPT: -4%

What do the screens show for `Cc1ccc(CNC(=O)COC(=O)c2ccc(Cl)c(N)c2)cc1`?
Gal4-VP16 FLuc: inconclusive; TDP1 cell CPT: 23µM*; ELG1 repair inh: 7%; IL1B secr inh: 23; TDP1 cell noCPT: -10%; RORg inh: 25%

Results for Cc1cccc(CCN2C(N(C)C)=NC[C@@H]2C)c1 ?
TDP1 cell CPT: inconclusive; ELG1 repair inh: 3%; IL1B secr inh: 20; TDP1 cell noCPT: inconclusive

How did COc1ccc(NC(=O)C2Cc3c(-c4ccc(Cl)cc4)ccnc3O2)cc1OC (stereo not given) do in these assays?
TDP1 cell CPT: inconclusive; IL1B secr inh: -16; TDP1 cell noCPT: 18µM*

Results for CCCCN(Cc1ccccc1)S(=O)(=O)c1ccc2c(c1)CCN2C(=O)C1CCC1 ?
TDP1 cell CPT: -28%; TDP1 cell noCPT: -21%

Results for O=C(NCCCN1CCOCC1)c1cccc(S(=O)(=O)Nc2ccccc2Cl)c1 ?
Gal4-VP16 FLuc: 2%; TDP1 cell CPT: -14%; ELG1 repair inh: 14%; IL1B secr inh: 3; TDP1 cell noCPT: 0%; RORg inh: -12%

How did CC(=O)Nc1ccc(C)cc1 do in these assays?
Gal4-VP16 FLuc: -26%; TDP1 cell CPT: -5%; ELG1 repair inh: 0%; IL1B secr inh: 9; TDP1 cell noCPT: -6%; RORg inh: -12%

What do the screens show for `Cc1c(C2CC(=O)N(c3ccccc3)C2=O)[nH]n(-c2ccccc2)c1=O` (stereo not given)?
Gal4-VP16 FLuc: 4%; TDP1 cell CPT: 16µM*; ELG1 repair inh: 4%; IL1B secr inh: 7; TDP1 cell noCPT: inconclusive; RORg inh: inconclusive
